# This is one part of a sample in which the strongest signals are shown more often than they occur.
# B1: B936 (Bifidobacterium sp) (protein)
# chain: MKNWKKAIALVASAAALVSVAACGPSNAGGSSDSGKKTVGFVAVGPEGGFRTANEKDIQKAFEDAGFDLTYSPTQNNDQQKQIQAFNKFVNDEVDAIILSSTEDSGWDDSLKKAAEAEIPVFTVDRNVDVKDAEAKKAIVAHIGPSNVWCGEQAAEFVNKNFPDGANGFILEGPAGLSVVKDRGTGWGNKVASNVKVLESQSANWSTDEAKTVTAGLLDKYKSDNPQFIFAQNDEMGLGAAQAVDAAGLKGKVKIITIDGTKNALQALVDGDLSYVIEYNPIFGKETAQAVKDYLDGKTVEKDIEIESKTFDAASAKEALDNNTRAY
# Legend:
# Assay in all cases: glycan array binding signal (z-score within array); higher = stronger binding
# Conditions in all cases: glycan notation: IUPAC condensed, linker removed
# [1] = target: Gal(b1-4)GlcNAc(b1-2)[Gal(b1-4)GlcNAc(b1-6)]Man(a1-6)[GlcNAc(b1-4)][Gal(b1-4)GlcNAc(b1-2)Man(a1-3)]Man(b1-4)GlcNAc(b1-4)GlcNAc
# Method in brief: (§1)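 Glycan array data were curated from 3228 arrays in the Consortium for Functional Glycomics database and kept only where the protein sequence was available. Glycan names were converted to IUPAC-condensed notation, and columns mapping to the same glycan were averaged. The binding signal is a within-array Z-score, averaged across arrays of the same protein sequence at different concentrations or buffers and across linkers. Negative Z-scores can be read as non-binding.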
# [2] = target: Gal(b1-4)GlcNAc(b1-3)Gal(b1-4)Glc
# Method in brief: as §1
# [3] = target: Gal(b1-4)GlcNAc(b1-6)[Gal(b1-3)]GalNAc
# Method in brief: as §1
# Gal3S(b1-3)GlcNAc = target: Gal3S(b1-3)GlcNAc
# Method in brief: as §1
# Gal6S(b1-4)GlcNAc6S = target: Gal6S(b1-4)GlcNAc6S
# Method in brief: as §1
# [4] = target: GalNAc(b1-4)GlcNAc(b1-2)Man(a1-3)[GalNAc(b1-4)GlcNAc(b1-2)Man(a1-6)]Man(b1-4)GlcNAc(b1-4)GlcNAc
# Method in brief: as §1
# GlcA(b1-3)Gal = target: GlcA(b1-3)Gal
# Method in brief: as §1
# [5] = target: GlcNAc(a1-3)Gal(b1-4)GlcNAc
# Method in brief: as §1
# [6] = target: GlcNAc(b1-3)Gal(b1-4)GlcNAc(b1-3)Gal(b1-4)GlcNAc(b1-2)Man(a1-3)[GlcNAc(b1-3)Gal(b1-4)GlcNAc(b1-3)Gal(b1-4)GlcNAc(b1-2)Man(a1-6)]Man(b1-4)GlcNAc(b1-4)GlcNAc
# Method in brief: as §1
# [7] = target: GlcNAc(b1-3)Gal(b1-4)GlcNAc(b1-3)Gal(b1-4)GlcNAc(b1-3)Gal(b1-4)GlcNAc(b1-3)Gal(b1-4)GlcNAc(b1-2)Man(a1-3)[GlcNAc(b1-3)Gal(b1-4)GlcNAc(b1-3)Gal(b1-4)GlcNAc(b1-3)Gal(b1-4)GlcNAc(b1-3)Gal(b1-4)GlcNAc(b1-2)Man(a1-6)]Man(b1-4)GlcNAc(b1-4)GlcNAc
# Method in brief: as §1
# [8] = target: GlcNAc(b1-3)Gal(b1-4)GlcNAc(b1-3)GalNAc
# Method in brief: as §1
# [9] = target: GlcNAc(b1-6)Gal(b1-4)GlcNAc
# Method in brief: as §1
# Man(a1-3)[Man(a1-6)]Man = target: Man(a1-3)[Man(a1-6)]Man
# Method in brief: as §1
# [10] = target: Neu5Ac(a2-3)Gal(b1-3)GlcNAc(b1-2)Man
# Method in brief: as §1
# [11] = target: Neu5Ac(a2-3)Gal(b1-3)[Fuc(a1-4)]GlcNAc(b1-3)Gal(b1-4)[Fuc(a1-3)]GlcNAc
# Method in brief: as §1
# [12] = target: Neu5Ac(a2-3)Gal(b1-4)GlcNAc(b1-2)[Neu5Ac(a2-3)Gal(b1-4)GlcNAc(b1-4)]Man(a1-3)[GlcNAc(b1-4)][Neu5Ac(a2-3)Gal(b1-4)GlcNAc(b1-2)[Neu5Ac(a2-3)Gal(b1-4)GlcNAc(b1-6)]Man(a1-6)]Man(b1-4)GlcNAc(b1-4)GlcNAc
# Method in brief: as §1
# [13] = target: Neu5Ac(a2-3)Gal(b1-4)GlcNAc(b1-2)[Neu5Ac(a2-3)Gal(b1-4)GlcNAc(b1-4)]Man(a1-3)[GlcNAc(b1-4)][Neu5Ac(a2-3)Gal(b1-4)GlcNAc(b1-4)Man(a1-6)]Man(b1-4)GlcNAc(b1-4)GlcNAc
# Method in brief: as §1
# [14] = target: Neu5Ac(a2-6)Gal(b1-4)GlcNAc(b1-2)Man(a1-6)Man(b1-4)GlcNAc(b1-4)GlcNAc
# Method in brief: as §1
# [15] = target: Neu5Ac(a2-6)Gal(b1-4)GlcNAc(b1-2)Man(a1-6)[Gal(b1-4)GlcNAc(b1-2)Man(a1-3)]Man(b1-4)GlcNAc(b1-4)GlcNAc
# Method in brief: as §1
# [16] = target: Neu5Ac(a2-6)Gal(b1-4)GlcNAc(b1-3)GalNAc
# Method in brief: as §1
# [17] = target: Neu5Ac(a2-8)Neu5Ac(a2-3)[GalNAc(b1-4)]Gal(b1-4)Glc
# Method in brief: as §1
# [18] = target: Neu5Ac9Ac(a2-3)Gal(b1-3)GlcNAc
# Method in brief: as §1
# [19] = target: Neu5Gc(a2-3)Gal(b1-3)[Fuc(a1-4)]GlcNAc
# Method in brief: as §1
# [20] = target: Neu5Gc(a2-3)Gal(b1-4)[Fuc(a1-3)]GlcNAc
# Method in brief: as §1
binder,measurement,setting,value
B1,glycan array binding signal (z-score),[1],-0.558
same,glycan array binding signal (z-score),[2],3.24
same,glycan array binding signal (z-score),[3],0.173
same,glycan array binding signal (z-score),Gal3S(b1-3)GlcNAc,0.121
same,glycan array binding signal (z-score),Gal6S(b1-4)GlcNAc6S,0.127
same,glycan array binding signal (z-score),[4],3.25
same,glycan array binding signal (z-score),GlcA(b1-3)Gal,-0.516
same,glycan array binding signal (z-score),[5],0.799
same,glycan array binding signal (z-score),[6],0.824
same,glycan array binding signal (z-score),[7],-0.371
same,glycan array binding signal (z-score),[8],-0.806
same,glycan array binding signal (z-score),[9],-0.106
same,glycan array binding signal (z-score),Man(a1-3)[Man(a1-6)]Man,-0.318
same,glycan array binding signal (z-score),[10],0.307
same,glycan array binding signal (z-score),[11],0.193
same,glycan array binding signal (z-score),[12],-0.471
same,glycan array binding signal (z-score),[13],0.275
same,glycan array binding signal (z-score),[14],0.197
same,glycan array binding signal (z-score),[15],-0.37
same,glycan array binding signal (z-score),[16],2.06
same,glycan array binding signal (z-score),[17],-0.488
same,glycan array binding signal (z-score),[18],-0.521
same,glycan array binding signal (z-score),[19],0.081
same,glycan array binding signal (z-score),[20],-0.593

# Reference: the supplement of paper PMC8728848
